In the supplement of paper PMC6555819:

Tests used:
Experiment in all cases: PBM binding z-score (relative to random genomic background probes); higher = stronger binding; sequences stand for … in GC…GCGATTGACAGCGTAGAATGAAGG
[1] = system: FXR:RXRa (NR concentration 270 nM, RXRa partner concentration 90 nM)
Outline: (§1)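 Binding z-scores take random background probes as their reference. They come from custom Agilent 4×180K protein-binding microarrays incubated 1 h with ligand-free nuclear receptor dimers, with antibodies against each partner (one per run) detecting binding. Scanned fluorescence was regression-normalized.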

[2] = system: LXRa:RXRa (NR concentration 270 nM, RXRa partner concentration 90 nM)
Outline: as §1

[3] = system: LXRa homodimer (NR concentration 270 nM)
Outline: as §1

[4] = system: LXRb:RXRa (NR concentration 270 nM, RXRa partner concentration 90 nM)
Outline: as §1

[5] = system: LXRb homodimer (NR concentration 270 nM)
Outline: as §1

[6] = system: PPARa:RXRa (NR concentration 270 nM, RXRa partner concentration 90 nM)
Outline: as §1

[7] = system: PPARg:RXRa (NR concentration 180 nM, RXRa partner concentration 90 nM)
Outline: as §1

[8] = system: PPARg:RXRa 270nM:90nM, anti-RXR (NR concentration 270 nM, RXRa partner concentration 90 nM)
Outline: as §1

[9] = system: PPARg:RXRa 30nM:10nM, anti-RXR (NR concentration 30 nM, RXRa partner concentration 10 nM)
Outline: as §1

[10] = system: PPARg:RXRa 90nM:30nM, anti-RXR (NR concentration 90 nM, RXRa partner concentration 30 nM)
Outline: as §1

[11] = system: PPARg:RXRa DBDmut IVT, anti-RXR (DBD mutation: RXRa K156A/R161A, NR concentration 270 nM, RXRa partner concentration 90 nM)
Outline: as §1

[12] = system: PPARg:RXRa IVT, anti-PPARg (NR concentration 270 nM, RXRa partner concentration 90 nM)
Outline: as §1

[13] = system: PPARg DBDmut:RXRa IVT, anti-PPARg (DBD mutation: PPARg1 K132A/R137A, NR concentration 270 nM, RXRa partner concentration 90 nM)
Outline: as §1

[14] = system: PPARg DBDmut IVT, anti-PPARg (DBD mutation: PPARg1 K132A/R137A, NR concentration 270 nM)
Outline: as §1

[15] = system: PPARg homodimer (NR concentration 180 nM)
Outline: as §1

[16] = system: PXR:RXRa (NR concentration 270 nM, RXRa partner concentration 90 nM)
Outline: as §1

[17] = system: PXR homodimer (NR concentration 270 nM)
Outline: as §1

[18] = system: RARa:RXR (NR concentration 270 nM, RXRa partner concentration 90 nM)
Outline: as §1

[19] = system: RARa homodimer (NR concentration 270 nM)
Outline: as §1

[20] = system: RARb:RXRa (NR concentration 270 nM, RXRa partner concentration 90 nM)
Outline: as §1

Sequence	PBM binding z-score [1]	PBM binding z-score [2]	PBM binding z-score [3]	PBM binding z-score [4]	PBM binding z-score [5]	PBM binding z-score [6]	PBM binding z-score [7]	PBM binding z-score [8]	PBM binding z-score [9]	PBM binding z-score [10]	PBM binding z-score [11]	PBM binding z-score [12]	PBM binding z-score [13]	PBM binding z-score [14]	PBM binding z-score [15]	PBM binding z-score [16]	PBM binding z-score [17]	PBM binding z-score [18]	PBM binding z-score [19]	PBM binding z-score [20]
CTCGAAAGTTCGTGCTCAGGTGAGTATACCAAAC	0.841	1	0.162	1.03	-0.134	1.39	-0.262	0.502	0.0705	0.433	-0.18	0.443	-0.211	0.0374	0.564	1.4	0.241	1.64	-0.0689	2.06
GCCCGGAGGACAAGGTCAGAGCTTTGTCCGTAGA	1.63	1.41	-0.287	1.05	-1.25	1.98	-0.107	0.592	-0.793	-0.158	-0.658	0.093	-1.17	-2.1	0.821	1.56	-0.306	2.17	-1.21	3.16
CCGACTGGGCCATAAGGTTACCATAAGCCAGCCC	0.273	1.84	-0.402	0.636	-0.941	1.4	1.57	2.48	0.644	2.05	1.93	2.16	-0.459	-1.39	0.396	0.04	-0.806	1.15	-0.622	1.06
GATACAGGATCAGCTAGAGGCCAGAGTATGGAAA	-0.162	-0.497	-0.55	-0.727	-1.05	-0.383	0.505	-0.286	0.0459	0.0181	-1.08	-0.432	-0.311	-0.748	-0.609	-0.395	-0.577	-0.16	-0.552	0.184
CCGACTGGGGTAGAAAGGTTACCATACCATCCGG	0.17	0.786	-0.133	1.06	-1.02	2.58	2.04	3.63	1.08	3.32	0.466	1.2	-1.23	-0.59	1.69	1.32	-0.0597	2.45	0.375	1.72
AGAATGAAGTTATTAAGATCAGGGAATTGCGGTC	-0.377	-0.535	-0.241	-0.514	-0.42	-0.386	0.173	-0.222	0.106	0.114	-0.0627	-0.0866	0.409	0.313	0.538	-0.219	0.044	0.183	0.224	-0.286
TGTCAAAGTTCATAGGTAACGTAAGTATCCACAC	6.65	5.95	4.17	4.02	1.38	5.13	7.92	7.41	4.42	6.63	0.217	4.39	1.15	2.16	1.89	5.05	3.32	4.15	0.391	4.9
TCGCGGAGGACACGAAAGGTCAGAGCTCGACATC	2.61	3.72	2.77	3.12	-0.812	3.59	1.18	2.51	0.965	1.95	0.791	1.5	0.00207	-0.746	2.36	3.97	0.407	4.24	1.04	4.03
TGAATGAGGTTAAAGCTCAGGGAACGTGGCGTCG	2.94	1.92	-0.466	0.894	-0.222	3.6	2.86	4	2.09	3.82	2.25	2.59	-0.0715	0.871	0.0932	1.07	-0.806	1.84	-0.696	1.78
CTACTAAGGTGAACAAGGTCGTTGATTACTATTC	1.84	1.76	0.193	2.02	-0.227	3.07	1.47	1.99	0.156	1.06	3.87	3.07	0.656	0.383	1.12	3.22	2.35	3.18	0.606	2.4
CCAGACAGGTGAAAGGTAAATCAGTCTGGTACGC	0.431	0.642	-0.205	0.749	-0.327	3.27	5.01	5.7	4	6.32	1.86	2.8	0.0874	-1.06	2.52	0.697	-0.183	1.67	0.663	1.04
AAAATGAGGTTACCAAAGATCAGGGAAACGCTTG	2.21	6.37	-0.0548	3.4	-0.136	3.71	3.49	3.24	1.2	2.53	4.97	4.33	2.73	0.928	0.63	1.71	0.241	2.47	-0.123	2.31
TCTATTAGTTGATTAGGGCAACCTAAACAGCGGA	0.561	0.704	0.325	0.595	0.8	0.918	0.209	1.95	3.39	2.86	1.94	1.73	1.37	1.62	1.03	0.712	-0.0681	1.11	1.09	1.14
